Measurements: the supplement of paper PMC6555819

What was measured:
Assay in all cases: PBM binding z-score (relative to random genomic background probes); higher = stronger binding; sequences stand for … in GC…GCGATTGACAGCGTAGAATGAAGG
[1] = system: PPARg:RXRa DBDmut IVT, anti-RXR (DBD mutation: RXRa K156A/R161A, NR concentration 270 nM, RXRa partner concentration 90 nM)
Outline: (§1)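 Probes were double-stranded and carried 34-nt variable regions with direct-repeat seeds, single-nucleotide variants, half-site ablations and random human genomic background sequences, printed on custom Agilent 4×180K protein-binding microarrays. Arrays were incubated 1 h with ligand-free nuclear receptor dimers in PBS pH 7.4, 2% milk, 0.02% Triton X-100, 1 mM DTT, 0.2 mg/mL BSA and 0.4 mg/ml salmon testes DNA. Antibodies against each partner (one per run) detected binding, and scanned fluorescence was regression-normalized. Binding z-scores use the random background probes as reference.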

[2] = system: PPARg:RXRa IVT, anti-PPARg (NR concentration 270 nM, RXRa partner concentration 90 nM)
Outline: as §1

[3] = system: PPARg DBDmut:RXRa IVT, anti-PPARg (DBD mutation: PPARg1 K132A/R137A, NR concentration 270 nM, RXRa partner concentration 90 nM)
Outline: as §1

[4] = system: PPARg DBDmut IVT, anti-PPARg (DBD mutation: PPARg1 K132A/R137A, NR concentration 270 nM)
Outline: as §1

[5] = system: PPARg homodimer (NR concentration 180 nM)
Outline: as §1

[6] = system: PXR:RXRa (NR concentration 270 nM, RXRa partner concentration 90 nM)
Outline: as §1

[7] = system: PXR homodimer (NR concentration 270 nM)
Outline: as §1

[8] = system: RARa:RXR (NR concentration 270 nM, RXRa partner concentration 90 nM)
Outline: as §1

[9] = system: RARa homodimer (NR concentration 270 nM)
Outline: as §1

[10] = system: RARb:RXRa (NR concentration 270 nM, RXRa partner concentration 90 nM)
Outline: as §1

Sequence	PBM binding z-score [1]	PBM binding z-score [2]	PBM binding z-score [3]	PBM binding z-score [4]	PBM binding z-score [5]	PBM binding z-score [6]	PBM binding z-score [7]	PBM binding z-score [8]	PBM binding z-score [9]	PBM binding z-score [10]
TTTCGGAGGACACGAAAGGTCAGAGCTCGACATC	0.372	2.08	-0.0451	0.278	4.65	4.29	0.968	4.44	1.88	4.32
CGAACTATGTCAGAACAGGACAGTGAAGGATGAT	1.99	1.16	0.888	0.9	0.278	-0.225	0.0805	0.0752	0.625	0.461
GCTGCTAGGTCAACAGATGGTCAGCTAAAGCTCG	4.44	3.68	-0.0685	-0.727	1.6	1.22	-0.762	2.23	-0.595	3.97
CGTCAAAGTTCAATGTAACGTAACAGAAAGCAGC	0.367	1.51	1.4	0.705	2.6	4.03	4	3.03	1.95	4.83
ACTAGCAGGCCAAGTTTGGGTCAATCAAACAAAG	0.842	0.959	-0.753	-0.879	0.326	0.526	-0.382	1.33	-0.558	1.65
TCGAGTAGGTTAGGGGCATTCAAAATGGCGTCGA	2.11	1.45	-0.544	-0.184	0.857	0.792	0.65	0.797	0.0472	1.24
AGAACGAGGGCAATGAGTGGATAGCACGGGTGGC	3.17	2.32	0.26	-0.542	-0.143	-0.0216	-0.0699	-0.0529	0.296	1.72
TCGAGTAGATTACCAATGGGGCATTCAGCTTTCT	0.795	-0.396	-0.19	-0.114	-0.291	-0.345	-0.382	-0.208	-0.677	-0.295
CCGACTGGGGCACAAAGGTTACCATACCATCCGG	3.32	4.48	-0.0878	-1.02	0.929	1.58	0.126	2.57	0.061	2.31
TCTTGTAGATCAACAGGAGGTTCAGAAAGATCGA	1.5	0.779	0.136	0.251	-0.725	0.256	-0.264	0.00715	-0.572	0.0281
CGTCAAAGTTCAAGGTAACGGAACAGAAAGCAGC	0.343	2.24	0.485	0.919	1.96	3.99	2.13	3.36	1.04	5.07
TCTGCTAGGTTAGTTGGTCAGCTAACGAGCTGCC	1.37	1.5	-0.266	-0.918	-1.12	-0.398	-1.1	-0.512	-1.39	0.525
GGAACGAGGGCAAGTTAATAGCAGAGTTTGATGG	3.46	2.52	0.284	-0.167	0.47	0.548	0.977	0.427	-0.189	2.26
CGAACTAGGTCATTGACAGGAGAGTGAATAGTAA	7.92	8.28	2.36	3.6	1.32	1.04	0.0101	1.99	0.473	3.65
CAAACTAGGTGACAGAGGTCAAAGTCCGTGCGTA	8	8.03	1.36	0.411	2.02	5.61	2.31	5.38	1.29	4.12
TTACCAAGGGGAGCTGAGGTCGTTGATCCAACTC	0.0938	0.219	-0.939	-0.633	-0.405	2.35	0.544	1.03	-0.882	0.604
